Test results from PubChem BioAssay (NCI).
This is part of a sample that, as a whole, favours compounds with a hit. Of some 79,000 tested, about 15% had one in any assay. No stated cut-off is given here; in the data, active means growth inhibition above about 70%; inactive means the rest.

How the values were obtained:
[1] = NCI Yeast Anticancer Drug Screen. Data for the rad50 strain (AID 155);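 further: 0% = growth of vehicle-only cultures of the same strain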; settings: S. cerevisiae rad50 strain growth inhibition; at 50.0 µM; hits give high values
Outline: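 Readout: growth inhibition relative to vehicle-treated cultures. Compound exposure was carried out in a genetically defined yeast strain deficient in DNA damage repair.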

[2] = NCI Yeast Anticancer Drug Screen. Data for the mec2-1 strain (AID 157); settings: S. cerevisiae mec2-1 strain, at 50.0 µM, hits give high values
Outline: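 Yeast mec2-1 mutant treated with compound. Readout: growth inhibition vs vehicle controls.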

[3] = NCI Yeast Anticancer Drug Screen. Data for the sgs1 mgt1 strain (AID 161);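 further: 0% = growth of cultures given vehicle only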; settings: S. cerevisiae sgs1 mgt1 strain, at 50.0 µM, hits give high values
Outline: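 Genetically altered yeast, compound exposure, growth inhibition relative to vehicle.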

[4] = NCI Yeast Anticancer Drug Screen. Data for the cln2 rad14 strain (AID 165);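 further: 0% = growth equal to vehicle treated cultures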; settings: S. cerevisiae cln2 rad14 strain, at 50.0 µM, hits give high values
Outline: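 cln2 rad14 yeast strain; compound exposure; growth inhibition read vs vehicle controls.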

[5] = NCI Yeast Anticancer Drug Screen. Data for the bub3 strain (AID 167); settings: S. cerevisiae bub3 mutant strain, at 50.0 µM, hits give high values
Outline: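 Readout: yeast growth inhibition, expressed relative to vehicle-only wells. The test organism is a mutant strain from a panel with lesions in DNA repair or checkpoint genes.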

[6] = NCI Yeast Anticancer Drug Screen. Data for the mlh1 rad18 strain (AID 175); settings: S. cerevisiae mlh1 rad18 strain growth inhibition; at 50.0 µM; hits give high values
Outline: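 Yeast w/ defined DNA-repair lesions; compound exposure; growth vs vehicle controls → % inhibition.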

Measured: growth inhibition

Cc1cc(Cc2c(F)c(F)c(C(c3cc(C)no3)c3c(F)c(F)c(F)c(F)c3F)c(F)c2F)on1 (centres undefined)
inactive: [1] -7.55% | [2] -37.9% | [3] 5.8% | [4] -58.8% | [5] -26.1% | [6] -8.3%

N=C(N)N1CCC(N2CCOCC2)CC1
inactive: [1] 14.7% | [2] -18.4% | [3] -12.6% | [4] -24.4% | [5] 4.75% | [6] -52.5%

CC(C)(C)C(=O)NO
inactive: [1] -12.6% | [2] -12.1% | [3] -13.6% | [4] 6.8% | [5] 4.5% | [6] -0.3%

O=c1nc(N2CCCCCCC2)ccn1C1OC(CO)C(O)C1O (centres undefined)
inactive: [1] 4.85% | [2] 14.6% | [3] 8.95% | [4] 6.75% | [5] 6.85% | [6] 8.5%

NNC(=S)N/N=C\c1ccnc2ccccc12
inactive: [1] 9.05% | [2] 2.85% | [3] 36.6% | [4] 28.7% | [5] 30.2% | [6] 23.4%

Cn1c2ccccc2c(=O)c2cc(NC(=O)CCCCCCCC(=O)Nc3ccc4c(c3)c(=O)c3ccccc3n4C)ccc21
inactive: [1] -10.7% | [2] -12.8% | [3] -10.7% | [4] -12.6% | [5] -27.2% | [6] -1.45%

O=C1NCCCC1O (centres undefined)
inactive: [1] 0.5% | [2] -16.5% | [3] 8% | [4] 5.35% | [5] -6.1% | [6] -2.9%

COC(=O)Cc1ccccc1-n1nccc1S(C)=O (centres undefined)
inactive: [1] 10.2% | [2] -5.05% | [3] 14.3% | [4] -7.65% | [5] 8.6% | [6] 7.45%

COc1cc2cnc(-c3ccncc3)c(O)c2cc1OC
inactive: [1] 30.9% | [2] 40.6% | [3] 37.2% | [4] 1.9% | [5] 36.2% | [6] 28.6%

CCN(CC)CCOc1ccc2ccccc2c1C(Cc1ccccc1)NCCO (centres undefined)
inactive: [1] -13.2% | [2] 1.95% | [3] -20.2% | [4] -19.6% | [5] 3% | [6] 3.05%

Clc1ccc(N=Nc2ccccn2)cc1
inactive: [1] 18.1% | [2] 2% | [3] -11.1% | [4] -65% | [5] -7.6% | [6] -12.2%

c1ccc2c(c1)NC1(CCCCC1)S2
inactive: [1] 5.35% | [2] -13.1% | [3] 39.5% | [4] 11.6% | [5] 5% | [6] 11.9%

COc1nc(C(=O)NNC(=O)c2nc(OC)c3ccccc3c2-c2ccccc2)c(-c2ccccc2)c2ccccc12
inactive: [1] -6.9% | [2] -5.8% | [3] -19.2% | [4] -8.7% | [5] -17% | [6] 1.3%

NC(=O)c1n[nH]n(-c2ccccc2)c1=O
inactive: [1] -13.2% | [2] -5.35% | [3] -7.75% | [4] 0.15% | [5] -19.9% | [6] 3.85%

COC(=O)[C@@H]1[C@H](O)CC[C@H]2[C@@]1(C)CC[C@@H](C)[C@]2(COC(C)=O)CC(=O)c1ccoc1
inactive: [1] -27.1% | [2] -32.2% | [3] -37% | [4] -27.1% | [5] -47.9% | [6] -45.8%

O=C(OC1CCCC1OC(=O)c1ccccc1)c1ccccc1 (centres undefined)
inactive: [1] -11.5% | [2] 9.6% | [3] 1.6% | [4] -5.3% | [5] 12.2% | [6] 22.4%

O=C1CC2(C(=O)N1CN(Cc1ccccc1)Cc1ccccc1)c1ccccc1-c1ccccc12
inactive: [1] 34.5% | [2] 2.1% | [3] -5.55% | [4] 14.1% | [5] -1.1% | [6] 22.4%

NC(CO)C(O)c1ccc([N+](=O)[O-])cc1 (centres undefined)
inactive: [1] -14.6% | [2] -33.2% | [3] -3.3% | [4] -7.25% | [5] -12.2% | [6] -13.7%

Cc1ccc(Cl)cc1NC(=O)Nc1cccc(C(F)(F)F)c1
inactive: [1] 3.3% | [2] 25.5% | [3] 14.2% | [4] -5.4% | [5] 37.1% | [6] 8.95%

CN1Cc2ccccc2C1
inactive: [1] 0.75% | [2] -3.5% | [3] 1.7% | [4] 10.4% | [5] 17.4% | [6] 5.55%

O=C(OCc1c(-c2ccccc2)nn(-c2ccccc2)c1COC(=O)Oc1ccccc1)Oc1ccccc1
inactive: [1] -2.8% | [2] -14.6% | [3] -11.8% | [4] 17.8% | [5] -11.2% | [6] 10.2%

N#CC1=C(N)NC(=O)C(C(N)=O)C1c1ccccc1Cl (centres undefined)
inactive: [1] -16.6% | [2] -13.4% | [3] -12.1% | [4] -11.3% | [5] -11.4% | [6] -12.8%

COc1ccc(C(=O)/C=C/c2ccc(OCCCCCCCCCCOc3ccc(/C=C/C(=O)c4ccc(OC)cc4)cc3)cc2)cc1
inactive: [1] -14.2% | [2] -14.8% | [3] -17% | [4] -15.2% | [6] -17.4%

O=C(CCC1CCCCC1=O)c1ccc(Br)cc1 (centres undefined)
inactive: [1] 6.2% | [2] -15.8% | [3] 12.7% | [4] -6.95% | [5] -6.55% | [6] -10.2%

Cc1nc2ccccc2nc1C1=C(O)c2ccccc2CC1=O
inactive: [1] 0.85% | [2] 8.6% | [3] 10.1% | [4] -71.2% | [5] -10.2% | [6] 1.35%

O=COC(Cc1ccccc1)c1ccc2c(c1)OCO2 (centres undefined)
inactive: [1] 32.2% | [2] -5.2% | [3] 1.6% | [4] -7.2% | [5] 30.6% | [6] -3.05%

Brc1cc2c(cc1C1SCCS1)OCO2
inactive: [1] 49.5% | [2] 20.4% | [3] 58.5% | [4] 18.6% | [5] 28.3% | [6] 34.6%

CCN(CC)c1nc(NNS(=O)(=O)c2ccccc2)nc(N(CC)CC)n1
inactive: [1] -3.6% | [2] -5.2% | [3] 4.3% | [4] -13.1% | [5] -4.3% | [6] 11%

C(=C(/C=C/C(=C/c1ccccc1)c1ccccc1)c1ccccc1)\c1ccccc1
inactive: [1] 33.5% | [2] 13.8% | [3] -11.7% | [4] -59% | [5] 0.65% | [6] -0.65%

COC(=O)N(c1ccccc1)c1ccccn1
inactive: [1] -16.6% | [2] -9.95% | [3] -10.2% | [4] 10.7% | [5] 4.3% | [6] -22.6%

Cc1nnc(-c2cn(C3OC(CO)C(O)C3O)c3ncnc(N)c23)nc1C (centres undefined)
inactive: [1] 6.2% | [2] 15.9% | [3] 1% | [4] 0% | [5] -4.1% | [6] 8.9%

O=C1C2CN(Cc3ccccc3)CC2C(=O)N1c1ccccc1 (centres undefined)
inactive: [1] 1.9% | [2] 13% | [3] 9.25% | [4] -51.8% | [5] -37.7% | [6] 18.2%

CC(C)=CCNc1ccccc1
inactive: [1] -11.3% | [2] -24.1% | [3] 1.7% | [4] 17.4% | [5] 1.05% | [6] -7.3%

ClCc1nn(-c2ccccc2)c(CCl)c1CCl
inactive: [1] 46.6% | [2] 14.3% | [3] 18.4% | [4] -1.45% | [5] 8.25% | [6] -4.55%

Nc1c(S(=O)(=O)O)cc(S(=O)(=O)O)c2ccc(N=Nc3ccccc3)c(O)c12
inactive: [1] 7.15% | [2] 0.9% | [3] -10.8% | [4] -3.05% | [5] -8.7% | [6] -15.7%

Cc1nc2ccc(Cl)cc2c(Cl)c1CCCl
inactive: [1] 12.1% | [2] 6.5% | [3] -19.9% | [4] -8.15% | [5] 31.5% | [6] 13.8%

CCOC(=O)c1ccccc1S(=O)(=O)c1ccccc1C(=O)OCC
inactive: [1] 1.4% | [2] 16.9% | [3] 9.85% | [4] 11.2% | [5] 5.2% | [6] 10.4%

CCCCOC(=O)C12CCCCC1O2 (centres undefined)
inactive: [1] -29.1% | [2] -29.9% | [3] -12.8% | [4] 2.55% | [5] -29.1% | [6] -0.55%

CCC(C)(O)C#CC#CC(C)(O)CC (centres undefined)
inactive: [1] 17.2% | [2] -22.2% | [3] 22.1% | [4] 16.6% | [5] -5.35% | [6] 22.1%

CCN(CC)CCOC(=O)c1ccc(N)c2ccccc12
inactive: [1] -3.8% | [2] 12.2% | [3] -14.3% | [4] -22.4% | [5] 5.5% | [6] 6.85%

CN1CCC(n2[nH]c(-c3ccccc3)c(Cc3ccccc3)c2=O)CC1
inactive: [1] 3.3% | [2] -40.6% | [3] -13.3% | [4] 10.6% | [6] 5.7%
